# From PubChem BioAssay AID1508602 (The Scripps Research Institute Molecular Screening Center, 2020)
# Out of some 650,000 compounds screened, about 6,800 (1%) were called active. No stated cut-off is given here; in the data, active means activation above about 4.9%; inactive means the rest. The full list was thinned out, with actives kept by preference.
# Biological target: G-protein coupled receptor 151 (Homo sapiens) (UniProt Q8TDV0)
# Experiment: activators of human GPR151, primary screen, cell-based, PathHunter beta-arrestin, luminescence (AID 1508602);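 further: 0% = median of compound wells and 100% = cells with positive control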
# Conditions: PathHunter beta-arrestin GPR151 cells, at 11.2 µM, stronger effect = higher value
# Chain of G-protein coupled receptor 151 (Homo sapiens) (Q8TDV0 whole entry, looked up): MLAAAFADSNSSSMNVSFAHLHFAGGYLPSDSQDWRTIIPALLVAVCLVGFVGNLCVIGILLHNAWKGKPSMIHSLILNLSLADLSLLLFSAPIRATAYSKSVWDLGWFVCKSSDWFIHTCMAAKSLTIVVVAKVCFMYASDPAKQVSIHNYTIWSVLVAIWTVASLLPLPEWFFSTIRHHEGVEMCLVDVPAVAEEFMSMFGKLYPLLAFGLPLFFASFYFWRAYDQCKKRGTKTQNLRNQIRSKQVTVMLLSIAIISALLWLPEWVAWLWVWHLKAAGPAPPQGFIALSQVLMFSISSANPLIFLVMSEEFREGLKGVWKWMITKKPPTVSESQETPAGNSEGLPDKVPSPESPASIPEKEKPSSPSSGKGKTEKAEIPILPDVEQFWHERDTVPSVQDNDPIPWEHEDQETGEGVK
row,SMILES,activation
1,Cc1nn(C)c(C)c1-c1nc2c(NCCO)ncnc2n1C(C)C,-0.731% (inactive)
2,NCCCC[C@@H]1NC(=O)[C@H]2CN(C(=O)OCc3ccccc3)CCN2C1=O,-0.551% (inactive)
3,CC1CCN(C(=O)C(NS(=O)(=O)c2ccc3c(c2)oc(=O)n3C)C(C)C)CC1 (configuration not stated),7.77% (active)
4,C=CCc1cccc(/C=N/NC(=O)CCC(=O)Nc2ccc(Br)cc2)c1O,7.12% (active)
5,CCOc1cc2c(cc1OCC)C(c1ccc(OC)c(C)c1)NCC2 (configuration not stated),0.975% (inactive)
6,OC(COc1ccccc1F)CN1CCOCC1 (configuration not stated),0.198% (inactive)
7,CCOC(=O)c1oc2ccc(C=O)c(Cl)c2c1C,0.651% (inactive)
8,COCCNC(=O)CCCNC(=O)Cn1cnc2sc(C)c(C)c2c1=O,1.23% (inactive)
9,CCCn1ncc(CN2CCCC(N3CCC(CO)CC3)C2)c1C (configuration not stated),6.31% (active)
10,CSc1ccc(/C=N/NC(N)=S)cc1,0.328% (inactive)
11,CCOC(=O)c1sc(NC(=O)CSc2ncccn2)c(C#N)c1C,4.97% (active)
12,Cc1ccc(C)c(NC(=O)CN(c2cccc(C)c2C)S(C)(=O)=O)c1,0.883% (inactive)
13,O=C(CCN1CCN(C/C=C/c2ccccc2)CC1)Nc1ccc(Br)cc1,1.05% (inactive)
14,Cc1ccc(C)c(OCCOCCNCCN)c1C,0.982% (inactive)
15,O=C(CN1C(=O)S/C(=C\c2ccc(Cl)s2)C1=O)Nc1ccccc1F,7.92% (active)
16,NS(=O)(=O)c1cccc(S(=O)(=O)c2ccc(Br)cc2)c1,1.39% (inactive)
17,O=C(O)c1c(CNC2CCCCC2)c2ccccc2n1Cc1ccc(Cl)cc1,-0.235% (inactive)
18,O=C(Nc1ccc(-c2ccncc2)cn1)C1COc2ccccc2O1 (configuration not stated),-2.03% (inactive)
19,CCc1ccc(-c2ccc(C3CCC(CC)CC3)cc2)nc1 (configuration not stated),10.7% (active)

row,SMILES,activation
1,CC1CN(c2ncnc3c2c(-c2ccccc2)cn3-c2cccc(C(F)(F)F)c2)CC(C)O1 (configuration not stated),-1.46% (inactive)
2,CNC(=O)C(=O)Nc1cc(OC)ccc1OC,-0.733% (inactive)
3,CCc1ccc(S(=O)(=O)N2CCCC(C(=O)c3ccc(OC)c(OC)c3)C2)s1 (configuration not stated),0.139% (inactive)
4,Cc1ccc(Cn2c(C)c3cnn(CC(=O)N4CCCC4)c(=O)c3c2C)cc1,-0.279% (inactive)
5,CC(C)[C@H](O)C(=O)N1CCC(C(=O)Nc2ccc3[nH]ncc3c2)CC1,-0.359% (inactive)
6,CCOC(=O)Cc1coc(NC(=O)c2ccc(Cl)cc2)n1,5.28% (active)
7,C=CCn1c(SCC(=O)Nc2nc(C)cs2)nnc1C(C)NC(=O)c1cccs1 (configuration not stated),0.0682% (inactive)
8,O=C(COc1ccc(Br)cc1CO)NCC(F)(F)F,8.84% (active)
9,COC(=O)c1sc(SC)nc1Nc1ccnc(Nc2ccc(N3CCOCC3)cc2OC)c1,0.519% (inactive)
10,COc1ccc(-c2coc3cc(OC4OC(COC5OC(C)C(O)C(O)C5O)C(O)C(O)C4O)cc(O)c3c2=O)cc1 (configuration not stated),-0.0364% (inactive)
11,N=c1c(C(=O)NCc2cccnc2)cc2c(=O)n3ccccc3nc2n1CCO,1.18% (inactive)
12,COCCn1c(C)cc(C(=O)COC(=O)C2COc3ccccc3O2)c1C (configuration not stated),0.229% (inactive)
13,CCOc1ccc(C(=O)Nc2ccc(C(=O)OC)cc2)cc1[N+](=O)[O-],1.51% (inactive)
14,CCN(CC)S(=O)(=O)c1ccc(C)c(NS(=O)(=O)c2cccc(C#N)c2)c1,5.51% (active)
15,CC(C)CC(C(=O)Nc1cccc([N+](=O)[O-])c1)N1C(=O)c2ccccc2C1=O (configuration not stated),15.7% (active)
16,CCNc1nc(NC(C)C)nc(OCCOC(=O)c2ccccc2)n1,1.89% (inactive)
17,Cn1c(=O)cc(OCC(=O)NCCN2CCOCC2)c2ccccc21,-0.103% (inactive)
18,COc1ccc(Cn2ccnc2SCC(=O)NCc2ccco2)cc1,0.251% (inactive)
19,Cc1ccc(CSCc2nnc(SCC(=O)Nc3nccs3)n2C)cc1,0.977% (inactive)

row,SMILES,activation
1,COc1ccc(-c2noc(-c3ccc(Br)cc3)n2)cc1,-0.475% (inactive)
2,CCCS(=O)(=O)N1CCN=C1SCc1cccc(Cl)c1,-1.49% (inactive)
3,COc1ccc(CNC2CCN(c3cccc(NC(=O)c4cccnc4)c3)CC2)cc1,-0.19% (inactive)
4,COc1ccccc1C(=O)N1CCNC(=O)C1CC(=O)Nc1ccc(Cl)cc1 (configuration not stated),-1.89% (inactive)
5,CN(CC(=O)Nc1cccc(F)c1)C(=O)C1CCCCC1,-0.0765% (inactive)
6,CN1CCN(c2ccc(-c3nc4ccc(C(=O)NCc5ccccc5)cc4s3)cc2)CC1,-0.195% (inactive)
7,CCc1ccc(-c2oc(C)c(C)[n+]2[O-])cc1,-2.56% (inactive)
8,COc1ccc(C(=O)Nc2c(C)n(C)n(-c3ccccc3)c2=O)c(OC)c1OC,0.96% (inactive)
9,O=C(c1ccc(CNS(=O)(=O)c2ccc(Cl)cc2)cc1)N1CCCC1,6.5% (active)
10,O=C(NCC1CCCO1)c1ccc(N2CC3CC(C2)c2cccc(=O)n2C3)c(NS(=O)(=O)c2ccc(Cl)cc2)c1 (configuration not stated),-2.43% (inactive)
11,CCN1/C(=C/c2ccc3cc(C)ccc3[n+]2CC)Sc2ccc(-c3ccccc3)cc21,18.5% (active)
12,Cc1cccc(C)c1-n1c(N)c(C(=O)NCc2ccccc2)sc1=S,-0.178% (inactive)
13,CCOC(=O)N1CCC(NC(=O)c2ccc(N3CC4CC(C3)c3cccc(=O)n3C4)c(NC(=O)c3ccc(OC)cc3)c2)CC1 (configuration not stated),-1.15% (inactive)
14,O=C(Nc1ccncc1NC(=O)c1ccco1)c1ccco1,0.598% (inactive)
15,Cc1cc(S(=O)(=O)n2cc(-c3cccc(F)c3)c(N)n2)ccc1F,0.532% (inactive)
16,C=CCn1cnc2sc(C)c(-c3ccc(Cl)cc3)c2c1=O,1.23% (inactive)
17,Nc1cccc(-c2ncc(C(=O)NC3CC3)s2)c1,-0.0842% (inactive)
18,COc1cc2ccccc2cc1C(=O)Nc1nc2ccc3ccccc3c2s1,-1.09% (inactive)
19,CCN(CC)C(=O)C1CCCN(c2ncc(C)c(NCc3cccc(C(F)(F)F)c3)n2)C1 (configuration not stated),5.92% (active)
